Results on one sequence are retold here after article PMC7862700, “An all-to-all approach to the identification of sequence-specific readers for epigenetic DNA modifications on cytosine”.

Test in all cases: DAPPL (digital affinity profiling via proximity ligation, sequencing); 10 mM Tris-HCl pH 7.5, 50 mM NaCl, 1 mM DTT, 4% glycerol, room temperature, 30 min; GST-TFs on glutathione beads, 16-mer random dsDNA library, 0.1% formaldehyde crosslink after washing; high values mean tight binding
What all share (details): protein: recombinant; tags: N-terminal GST; dsDNA, one strand shown

In one assay the target is T1, FLI1 (Homo sapiens, UniProt Q01543 1-452).
T1 sequence: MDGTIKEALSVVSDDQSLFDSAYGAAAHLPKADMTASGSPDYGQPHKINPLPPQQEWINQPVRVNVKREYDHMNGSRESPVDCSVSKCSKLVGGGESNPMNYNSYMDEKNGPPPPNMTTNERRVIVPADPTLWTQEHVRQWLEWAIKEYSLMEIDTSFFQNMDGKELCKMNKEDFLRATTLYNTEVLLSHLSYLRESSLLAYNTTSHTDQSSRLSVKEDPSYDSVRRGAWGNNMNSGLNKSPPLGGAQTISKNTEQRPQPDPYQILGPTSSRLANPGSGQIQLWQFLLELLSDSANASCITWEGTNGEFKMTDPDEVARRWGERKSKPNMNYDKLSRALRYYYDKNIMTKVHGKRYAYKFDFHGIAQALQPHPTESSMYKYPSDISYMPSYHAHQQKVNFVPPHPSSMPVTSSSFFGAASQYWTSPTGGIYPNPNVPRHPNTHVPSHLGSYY
The essentials: (§1)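 Beads coated with glutathione captured GST-fused human transcription factors that had been expressed in yeast, and the factors were then given DNA barcodes and pooled with a tag-only sample. The pools were incubated with 200 nmole of a random double-stranded 16-mer DNA library in Tris/NaCl/DTT/glycerol buffer for 30 min at room temperature, washed, crosslinked with 0.1% formaldehyde and proximity-ligated with BsaI/T4 ligase at 37 °C for 1 h. PCR amplification and Illumina NextSeq500 sequencing came last. Binding signal is each hexamer's read frequency for a factor divided by its frequency for the tag-only sample.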

The next assay concerns the target T2, ELK1 (Homo sapiens, UniProt P19419 1-428).
T2 sequence: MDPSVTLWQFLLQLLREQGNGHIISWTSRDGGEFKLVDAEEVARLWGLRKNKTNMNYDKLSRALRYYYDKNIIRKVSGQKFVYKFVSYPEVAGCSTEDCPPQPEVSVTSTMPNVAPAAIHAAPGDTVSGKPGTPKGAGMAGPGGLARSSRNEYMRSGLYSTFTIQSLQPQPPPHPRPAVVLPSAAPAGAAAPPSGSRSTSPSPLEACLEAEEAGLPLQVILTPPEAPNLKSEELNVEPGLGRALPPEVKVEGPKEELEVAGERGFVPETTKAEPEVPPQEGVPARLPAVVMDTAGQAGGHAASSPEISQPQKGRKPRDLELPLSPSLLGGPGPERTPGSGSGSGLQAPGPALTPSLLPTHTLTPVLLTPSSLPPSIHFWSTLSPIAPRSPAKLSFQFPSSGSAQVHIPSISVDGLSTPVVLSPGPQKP
The essentials:
as §1

For the next assay, the target named is T3, GABPA (Homo sapiens, UniProt Q06546 1-454).
T3 sequence: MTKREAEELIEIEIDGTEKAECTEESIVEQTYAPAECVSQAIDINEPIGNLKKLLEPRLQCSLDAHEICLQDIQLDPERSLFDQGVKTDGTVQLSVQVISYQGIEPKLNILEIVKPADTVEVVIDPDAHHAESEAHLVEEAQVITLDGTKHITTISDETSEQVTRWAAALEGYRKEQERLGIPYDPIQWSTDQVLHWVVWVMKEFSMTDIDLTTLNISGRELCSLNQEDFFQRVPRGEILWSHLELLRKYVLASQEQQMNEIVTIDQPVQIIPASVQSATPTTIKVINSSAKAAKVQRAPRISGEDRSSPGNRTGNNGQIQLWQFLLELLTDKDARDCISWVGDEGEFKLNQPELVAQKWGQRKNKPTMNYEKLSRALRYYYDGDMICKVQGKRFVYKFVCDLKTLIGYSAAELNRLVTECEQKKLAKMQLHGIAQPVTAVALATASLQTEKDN
A digest of the protocol: as §1

The next assay has as its target ELF1 (Homo sapiens, UniProt P32519 1-619). The essentials:
as §1

The target in another assay is SPI1 (Homo sapiens, UniProt P17947 1-270). A digest of the protocol:
as §1

Another assay addresses SPIB (Homo sapiens, UniProt Q01892 1-262). A digest of the protocol:
as §1

The target in another assay is T4, ELK3 (Homo sapiens, UniProt P41970 1-407).
T4 sequence: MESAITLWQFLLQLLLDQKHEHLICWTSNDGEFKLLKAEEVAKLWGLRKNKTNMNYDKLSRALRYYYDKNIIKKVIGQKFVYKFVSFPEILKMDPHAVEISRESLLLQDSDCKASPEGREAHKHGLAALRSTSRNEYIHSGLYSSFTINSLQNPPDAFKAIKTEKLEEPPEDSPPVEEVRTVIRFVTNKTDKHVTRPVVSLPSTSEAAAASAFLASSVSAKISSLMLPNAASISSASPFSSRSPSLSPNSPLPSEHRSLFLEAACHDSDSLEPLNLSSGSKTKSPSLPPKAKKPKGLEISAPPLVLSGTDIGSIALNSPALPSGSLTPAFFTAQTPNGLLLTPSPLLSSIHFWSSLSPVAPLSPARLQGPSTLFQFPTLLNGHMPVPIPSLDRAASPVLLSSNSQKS
The essentials:
as §1

For a further assay, the target named is T5, FEV (Homo sapiens, UniProt Q99581 1-238).
T5 sequence: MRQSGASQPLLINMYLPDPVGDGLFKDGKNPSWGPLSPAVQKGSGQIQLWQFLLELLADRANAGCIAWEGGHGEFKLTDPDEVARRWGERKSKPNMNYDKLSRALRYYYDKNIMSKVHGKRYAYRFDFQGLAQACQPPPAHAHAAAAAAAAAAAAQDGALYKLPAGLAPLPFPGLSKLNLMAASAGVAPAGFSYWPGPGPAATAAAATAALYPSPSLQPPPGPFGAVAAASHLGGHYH
The essentials: as §1

Another assay addresses ETV5 (Homo sapiens, UniProt P41161 1-510). A digest of the protocol:
as §1

The next assay has as its target ELF4 (Homo sapiens, UniProt Q99607 1-663). A digest of the protocol: as §1
In a further assay the target is ETV1 (Homo sapiens, UniProt P50549 1-477). A digest of the protocol: as §1
Sequence of ETV1 (P50549 whole entry): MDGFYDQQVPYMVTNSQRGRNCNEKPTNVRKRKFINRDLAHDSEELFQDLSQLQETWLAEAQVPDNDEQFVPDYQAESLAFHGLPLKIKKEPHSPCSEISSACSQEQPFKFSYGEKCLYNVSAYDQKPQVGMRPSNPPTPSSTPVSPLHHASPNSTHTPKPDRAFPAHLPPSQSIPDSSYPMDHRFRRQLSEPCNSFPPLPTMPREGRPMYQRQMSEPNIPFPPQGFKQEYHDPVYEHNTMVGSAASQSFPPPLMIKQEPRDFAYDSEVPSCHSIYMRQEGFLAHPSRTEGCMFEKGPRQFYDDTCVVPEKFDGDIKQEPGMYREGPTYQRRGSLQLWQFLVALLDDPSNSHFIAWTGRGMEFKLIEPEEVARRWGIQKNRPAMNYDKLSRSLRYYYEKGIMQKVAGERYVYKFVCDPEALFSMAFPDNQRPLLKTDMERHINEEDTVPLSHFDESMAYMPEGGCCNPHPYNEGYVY
A further assay addresses T6, ERF (Homo sapiens, UniProt P50548 1-548).
T6 sequence: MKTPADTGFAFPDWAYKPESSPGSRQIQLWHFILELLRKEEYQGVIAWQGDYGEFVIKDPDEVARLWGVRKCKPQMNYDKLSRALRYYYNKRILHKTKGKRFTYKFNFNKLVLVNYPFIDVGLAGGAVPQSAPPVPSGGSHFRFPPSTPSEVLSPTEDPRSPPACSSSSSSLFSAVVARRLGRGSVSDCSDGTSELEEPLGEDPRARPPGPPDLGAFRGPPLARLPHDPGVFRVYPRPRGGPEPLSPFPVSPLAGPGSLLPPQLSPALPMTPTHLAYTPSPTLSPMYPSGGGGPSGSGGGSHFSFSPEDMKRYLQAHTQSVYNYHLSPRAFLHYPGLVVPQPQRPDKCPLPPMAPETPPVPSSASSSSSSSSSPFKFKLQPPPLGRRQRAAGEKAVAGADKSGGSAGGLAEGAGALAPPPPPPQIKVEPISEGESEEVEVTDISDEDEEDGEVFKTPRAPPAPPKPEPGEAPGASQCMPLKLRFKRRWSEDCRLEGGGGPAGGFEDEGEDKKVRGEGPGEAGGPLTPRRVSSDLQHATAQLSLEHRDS
The essentials: as §1

The next assay deals with T7, ETV3L (Homo sapiens, UniProt Q6ZN32 1-361).
T7 sequence: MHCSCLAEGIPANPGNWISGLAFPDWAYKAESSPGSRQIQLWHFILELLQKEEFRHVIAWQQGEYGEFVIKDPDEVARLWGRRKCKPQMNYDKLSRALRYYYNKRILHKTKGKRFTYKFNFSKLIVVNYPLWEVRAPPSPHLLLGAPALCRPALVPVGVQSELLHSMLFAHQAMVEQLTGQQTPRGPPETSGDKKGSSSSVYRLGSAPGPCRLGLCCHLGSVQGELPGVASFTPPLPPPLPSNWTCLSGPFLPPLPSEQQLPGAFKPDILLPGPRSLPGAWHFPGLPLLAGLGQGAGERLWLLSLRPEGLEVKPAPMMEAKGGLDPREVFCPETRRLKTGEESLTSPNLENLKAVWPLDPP
The essentials: as §1

The target in the next assay is T8, ETS2 (Homo sapiens, UniProt P15036 1-469).
T8 sequence: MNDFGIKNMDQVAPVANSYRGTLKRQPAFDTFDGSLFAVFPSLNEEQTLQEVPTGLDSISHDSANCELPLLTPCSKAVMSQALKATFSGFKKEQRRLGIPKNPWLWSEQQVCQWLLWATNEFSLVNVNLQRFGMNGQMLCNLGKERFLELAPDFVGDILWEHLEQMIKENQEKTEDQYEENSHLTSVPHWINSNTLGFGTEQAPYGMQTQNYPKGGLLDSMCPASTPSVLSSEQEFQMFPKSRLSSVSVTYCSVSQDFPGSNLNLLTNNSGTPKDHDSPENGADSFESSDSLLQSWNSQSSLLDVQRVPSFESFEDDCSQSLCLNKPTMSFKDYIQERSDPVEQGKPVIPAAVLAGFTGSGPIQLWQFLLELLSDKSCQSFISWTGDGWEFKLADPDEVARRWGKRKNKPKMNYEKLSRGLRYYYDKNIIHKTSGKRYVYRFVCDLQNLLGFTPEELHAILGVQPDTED
The essentials: as §1

The target in the next assay is T9, ELF5 (Homo sapiens, UniProt Q9UKW6-2 1-255).
T9 sequence: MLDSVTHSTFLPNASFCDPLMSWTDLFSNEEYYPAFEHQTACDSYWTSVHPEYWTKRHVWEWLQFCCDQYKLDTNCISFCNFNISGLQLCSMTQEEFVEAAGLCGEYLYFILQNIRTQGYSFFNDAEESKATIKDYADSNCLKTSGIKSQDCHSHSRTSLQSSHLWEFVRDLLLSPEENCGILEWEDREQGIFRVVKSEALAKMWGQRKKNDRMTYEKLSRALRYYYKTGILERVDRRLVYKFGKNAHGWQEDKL
A digest of the protocol:
as §1

For a further assay, the target named is ETV6 (Homo sapiens, UniProt P41212 1-452). A digest of the protocol: as §1
Sequence of ETV6 (P41212 whole entry): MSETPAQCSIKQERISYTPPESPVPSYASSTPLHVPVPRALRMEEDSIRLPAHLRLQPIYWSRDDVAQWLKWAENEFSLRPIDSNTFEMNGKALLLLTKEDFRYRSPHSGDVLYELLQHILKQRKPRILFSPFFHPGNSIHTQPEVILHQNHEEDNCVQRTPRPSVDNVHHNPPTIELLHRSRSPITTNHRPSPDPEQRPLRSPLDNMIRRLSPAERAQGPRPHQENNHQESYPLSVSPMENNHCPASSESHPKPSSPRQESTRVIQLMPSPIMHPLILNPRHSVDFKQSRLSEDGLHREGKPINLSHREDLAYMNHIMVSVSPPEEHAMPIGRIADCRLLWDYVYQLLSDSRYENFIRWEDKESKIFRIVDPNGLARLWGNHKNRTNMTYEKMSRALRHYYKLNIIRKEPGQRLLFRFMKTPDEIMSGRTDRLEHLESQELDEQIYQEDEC

Sequence of ETV5 (P41161 whole entry): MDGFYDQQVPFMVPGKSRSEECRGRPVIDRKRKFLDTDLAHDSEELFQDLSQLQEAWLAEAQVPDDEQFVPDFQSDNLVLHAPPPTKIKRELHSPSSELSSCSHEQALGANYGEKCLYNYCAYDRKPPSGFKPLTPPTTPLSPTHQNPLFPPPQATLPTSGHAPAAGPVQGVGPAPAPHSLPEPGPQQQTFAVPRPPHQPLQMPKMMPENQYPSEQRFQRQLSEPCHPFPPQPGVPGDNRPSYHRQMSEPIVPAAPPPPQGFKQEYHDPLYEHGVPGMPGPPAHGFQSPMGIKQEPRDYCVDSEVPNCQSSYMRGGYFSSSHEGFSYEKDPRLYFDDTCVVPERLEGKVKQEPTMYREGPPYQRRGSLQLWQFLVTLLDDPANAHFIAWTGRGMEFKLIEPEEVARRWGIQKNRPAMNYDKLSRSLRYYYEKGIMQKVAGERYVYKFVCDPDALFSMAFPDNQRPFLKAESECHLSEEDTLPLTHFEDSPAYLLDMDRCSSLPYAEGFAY
Sequence of SPIB (Q01892 whole entry): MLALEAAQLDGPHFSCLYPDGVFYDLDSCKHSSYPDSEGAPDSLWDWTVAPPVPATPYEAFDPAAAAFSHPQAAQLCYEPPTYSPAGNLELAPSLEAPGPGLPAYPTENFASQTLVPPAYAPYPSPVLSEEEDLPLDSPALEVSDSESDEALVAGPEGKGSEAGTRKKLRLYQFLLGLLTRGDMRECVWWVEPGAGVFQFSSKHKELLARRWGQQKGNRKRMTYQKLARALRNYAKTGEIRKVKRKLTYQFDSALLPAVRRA
Sequence of ELF4 (Q99607 whole entry): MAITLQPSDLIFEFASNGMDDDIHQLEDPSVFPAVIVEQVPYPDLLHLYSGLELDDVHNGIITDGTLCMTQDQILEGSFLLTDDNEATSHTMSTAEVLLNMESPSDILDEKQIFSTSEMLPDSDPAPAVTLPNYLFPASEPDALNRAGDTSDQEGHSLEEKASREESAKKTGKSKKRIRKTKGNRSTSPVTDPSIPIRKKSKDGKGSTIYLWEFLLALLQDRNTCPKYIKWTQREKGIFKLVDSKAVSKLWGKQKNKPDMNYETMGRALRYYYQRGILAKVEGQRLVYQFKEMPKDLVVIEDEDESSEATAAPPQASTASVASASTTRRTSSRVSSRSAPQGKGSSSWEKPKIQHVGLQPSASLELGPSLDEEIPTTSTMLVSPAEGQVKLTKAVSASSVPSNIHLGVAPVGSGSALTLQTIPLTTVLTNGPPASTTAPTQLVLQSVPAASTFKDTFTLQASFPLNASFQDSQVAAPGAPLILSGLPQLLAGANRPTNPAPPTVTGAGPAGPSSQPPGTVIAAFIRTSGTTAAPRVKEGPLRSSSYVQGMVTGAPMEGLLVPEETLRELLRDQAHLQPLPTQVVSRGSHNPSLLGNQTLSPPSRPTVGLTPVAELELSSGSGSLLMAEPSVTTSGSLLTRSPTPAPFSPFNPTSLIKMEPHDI
Sequence of ELF1 (P32519 whole entry): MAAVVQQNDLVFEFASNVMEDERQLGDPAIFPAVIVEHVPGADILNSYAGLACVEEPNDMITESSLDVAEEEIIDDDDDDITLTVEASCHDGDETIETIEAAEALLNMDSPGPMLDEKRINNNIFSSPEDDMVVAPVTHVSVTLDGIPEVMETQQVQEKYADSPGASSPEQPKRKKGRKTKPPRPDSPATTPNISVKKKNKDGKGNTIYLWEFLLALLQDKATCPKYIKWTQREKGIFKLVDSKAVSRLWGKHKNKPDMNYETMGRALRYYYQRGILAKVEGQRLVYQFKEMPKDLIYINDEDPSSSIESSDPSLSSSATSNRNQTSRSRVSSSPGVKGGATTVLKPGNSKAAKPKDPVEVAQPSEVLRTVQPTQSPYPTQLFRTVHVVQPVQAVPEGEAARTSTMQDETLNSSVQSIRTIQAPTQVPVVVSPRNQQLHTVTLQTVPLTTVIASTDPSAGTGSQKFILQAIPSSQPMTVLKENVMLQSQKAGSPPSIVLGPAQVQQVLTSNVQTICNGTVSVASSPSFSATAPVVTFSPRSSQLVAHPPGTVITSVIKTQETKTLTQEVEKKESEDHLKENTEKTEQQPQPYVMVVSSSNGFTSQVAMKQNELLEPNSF

For the sequence CTATCA, the binding signal in the assay with FLI1 was 1.1 fold enrichment (6-mer frequency, TF over GST control); with ELK1 it was 1.06 fold enrichment (6-mer frequency, TF over GST control); with GABPA, 1.1 fold enrichment (6-mer frequency, TF over GST control); in the assay with ELF1, 1.05 fold enrichment (6-mer frequency, TF over GST control); with SPI1, 1.01 fold enrichment (6-mer frequency, TF over GST control); with SPIB, 1.05 fold enrichment (6-mer frequency, TF over GST control). For the same sequence, the binding signal was 1.11 fold enrichment (6-mer frequency, TF over GST control) with ELK3; 1.02 fold enrichment (6-mer frequency, TF over GST control) with FEV; 1.03 fold enrichment (6-mer frequency, TF over GST control) with ETV5; 1.15 fold enrichment (6-mer frequency, TF over GST control) in the assay with ELF4; 1 fold enrichment (6-mer frequency, TF over GST control) in the assay with ETV1; 1.06 fold enrichment (6-mer frequency, TF over GST control) with ERF. The binding signal with ETV3L is 1.09 fold enrichment (6-mer frequency, TF over GST control); in the assay with ETS2, 1.04 fold enrichment (6-mer frequency, TF over GST control); with ELF5, 1.01 fold enrichment (6-mer frequency, TF over GST control); with ETV6, 1.03 fold enrichment (6-mer frequency, TF over GST control).
